# Screening results (PubChem BioAssay)
# A selection: hits, their analogues and other compounds. The true share with any hit is near 1.1%.
# PrP UTR inh – suppresses PrP 5' UTR mRNA reporter expression; cell-based PrP 5' UTR mRNA reporter, plate reader; inhibition, % (concentration not given with the values); 340,000 tested, 0.35% active; in the data active = inhibition above about 52%; note: 0 = median of the neutral control wells
# FadD28 binding – blocks FadD28 binding to the bisubstrate probe; 360,000 tested, 0.22% active; fluorescence polarization; inhibition, % at 12.5 µM; in the data active = inhibition above about 8.5%, passing the limit was not always enough; inconclusive = no clear call, values can overlap the other calls
# BioA inh-1 – blocks M. tuberculosis BioA enzyme activity. 360,000 tested, 0.096% active. inhibition, % at 9.99 µM. purified M. tuberculosis BioA enzyme, plate reader; in the data active = inhibition above about 40%; inconclusive = no clear call, values can overlap the other calls
# PfHsp40 rescue – restores yeast growth despite PfHsp40 toxicity; AID 504582; S. cerevisiae expressing PfHsp40, growth rescue, ATP luminescence; growth rescue, % at 12.5 µM; 340,000 tested, 0.68% active; in the data active = growth rescue above about 28%, passing the limit was not always enough; inconclusive = no clear call, values can overlap the other calls;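 note: yeast W303a lacking pdr1 and pdr3 grown in galactose medium; growth measured after three days at 30 °C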
# TcdB GH inh – TcdB glycohydrolase inhibition; TcdB glycohydrolase enzymatic assay, plate reader; 350,000 tested, 0.24% active; P18177; inhibition, % at 9.99 µM; in the data active = inhibition above about 10%
# BioA inh-2 – inhibitors of Mycobacterium tuberculosis BioA enzyme; AID 651679; max activity, %; 310 tested, under 10 active; purified BioA enzyme, plate reader, dose response; shares compounds with BioA inh-1;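 note: top concentration of the dilution series was 10 µM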
# Target sequence (P9WQ81 whole entry, looked up): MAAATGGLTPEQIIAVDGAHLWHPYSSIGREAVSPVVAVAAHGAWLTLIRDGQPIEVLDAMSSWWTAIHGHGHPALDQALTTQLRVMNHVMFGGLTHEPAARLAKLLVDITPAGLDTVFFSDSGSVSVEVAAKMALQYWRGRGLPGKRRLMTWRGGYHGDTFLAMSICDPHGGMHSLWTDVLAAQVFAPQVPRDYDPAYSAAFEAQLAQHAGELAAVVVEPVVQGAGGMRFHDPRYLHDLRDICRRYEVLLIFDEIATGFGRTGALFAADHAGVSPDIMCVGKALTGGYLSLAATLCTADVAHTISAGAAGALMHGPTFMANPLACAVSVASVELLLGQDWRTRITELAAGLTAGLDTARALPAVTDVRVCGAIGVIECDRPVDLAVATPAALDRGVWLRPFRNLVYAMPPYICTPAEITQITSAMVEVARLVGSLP
# HepG2 cytotox – kills HepG2 cells; shares compounds with BioA inh-1; HepG2 cytotoxicity, plate reader; max activity, %; 310 tested, under 10 active
# 3T3 cytotox 5 – kills NIH3T3 cells; shares compounds with BioA inh-1; NIH3T3 cytotoxicity, plate reader; activity change, negative = cytotoxicity, % at 26 µM; 310 tested, under 10 active; AID 651900
# An asterisk follows results filed as active; i = inactive; ? = inconclusive; . = no result given; [ ] = another dose, or the depositor's remark. Unless noted, the rule behind the calls is not given here.
SMILES,PrP UTR inh,FadD28 binding,BioA inh-1,PfHsp40 rescue,TcdB GH inh,BioA inh-2,HepG2 cytotox,3T3 cytotox 5
CC(CNC(=O)CCCn1ncn2c(cc3occc32)c1=O)c1ccccc1 (centres undefined),-9.6,-3.5,67.0*,0.0,0.9,-9.5,-12.9,-5.2
CO[C@H]1CN(C)C(=O)c2ccc(NC(=O)c3ccc(Oc4ccccc4)cc3)cc2OC[C@@H](C)NC[C@H]1C,.,.,2.6,.,0.8,.,.,.
COc1ccc(C2c3c(-c4cc(Cl)c(C)cc4O)n[nH]c3C(=O)N2Cc2cccnc2)cc1OC (centres undefined),-14.6,-8.2,55.9*,-0.3,.,-6.1,-10.4,-6.3
COc1ccc(C(=O)Nc2ccc(Cn3ccnc3)cc2)cc1OC,-40.8,-1.8,44.2*,0.4,1.1,-3.0,18.8,2.9
Oc1ccccc1Oc1ncc(Br)c(N2CCOCC2)n1,-1.2,-4.1,1.0,-0.5,.,.,.,.
Cc1ccccc1S(=O)(=O)N1C[C@H](O)COC[C@@H]2O[C@H](CC(=O)N3CCCCC3)CC[C@H]21,.,.,-1.7,.,1.9,.,.,.
COc1ccc(-c2n[nH]c3c2CN(C(=O)c2ccc(OC)c(OC)c2)CC3)cc1,-16.4,-2.0,86.2*,1.3,1.0,-8.3,29.1,6.6
COc1ccc(NC(=O)N(C)C[C@@H]2OCc3ccccc3-c3ccccc3C(=O)N([C@@H](C)CO)C[C@@H]2C)cc1,.,.,0.9,.,0.1,.,.,.
CN1c2ccc(-c3cccc(F)c3)cc2[C@H]2[C@H](CCN2C(=O)c2ccc3c(c2)OCO3)[C@H]1CO,.,.,98.7*,.,2.4,-4.7,i,-3.1[23.5 µM]
CC(=O)c1c(C)[nH]c(C(=O)Nc2cccnc2)c1C,-22.1,-2.2,58.0*,-0.9,.,-4.9,-11.5,2.7
CN1c2ccc(-c3cccc(C#N)c3)cc2[C@H]2[C@H](CCN2C(=O)CC2CC2)[C@H]1CO,.,.,64.7*,.,.,17.3,i,3.4[23.5 µM]
O=C(NCC(F)(F)F)[C@H]1[C@H](CO)[C@H]2Cn3c(cccc3=O)[C@H]2N1C(=O)c1ccccc1F,.,.,-2.4,.,-3.9,.,.,.
CNC(=O)C[C@@H]1CC[C@H]2[C@H](COc3ccc(NC(=O)c4cc(F)cc(F)c4)cc3C(=O)N2C)O1,.,.,0.6,.,-0.8,.,.,.
CC(=O)OCC(=O)C1(O)CCC2C3CCC4CC(O)CCC4(C)C3C(=O)CC21C (centres undefined),.,-3.2,0.0,.,1.3,.,.,.
COc1ccc(N2CCN(C(=O)C3CCCN(S(=O)(=O)c4ccc(C)cc4)C3)CC2)cc1 (centres undefined),-16.2,0.0,-1.4,-0.3,1.3,.,.,.
O=C(N[C@H]1CC[C@@H](CCn2cc(C3CCCCC3)nn2)O[C@H]1CO)c1cccnc1,.,.,2.4,.,-0.3,.,.,.
COc1cccc(NC(=O)CCC2CCN(C(=O)c3ccc(C(C)=O)s3)CC2)c1,-13.5,-4.0,71.8*,0.8,0.8,2.4,-13.3,-0.2
CNC(=O)c1sc(-c2ccc(Cl)cc2)nc1C,-64.4,0.1,0.1,-0.4,.,.,.,.
CC(C)CC#Cc1cnc2c(c1)C(=O)N([C@H](C)CO)C[C@H](C)[C@@H](CN(C)C(=O)CC1CC1)O2,.,.,-1.4,.,-1.5,.,.,.
CCOC(=O)c1c(C)[n+](-c2ccc(C)cc2)c(CC)c2cc(OC)c(OC)cc12,.,-0.8,77.2*,-0.5,-0.6,-8.5,12.5,-2.5
COc1cccc2oc3cc(C#CC4(O)CCCCC4)ccc3c(=O)c12,-22.7,-9.6,-0.8,8.2,0.3,.,.,.
Cn1nnc2cc(C(=O)Nc3cccnc3)ccc21,-24.9,-3.7,54.9*,-0.1,.,-7.2,25.3,2.2
C[C@H](CO)N1C[C@H](C)[C@@H](CN(C)C(=O)Nc2ccc3c(c2)OCO3)Oc2ccc(NC(=O)CCN3CCOCC3)cc2CC1=O,.,.,0.5,.,-2.1,.,.,.
COc1cccc(CNC(=O)c2ccc(NC(=O)C3=CSCCO3)cc2)c1,-14.3,-3.1,47.7*,0.3,-0.1,-6.8,18.4,2.2
CC(=O)N1CC[C@@H]2[C@@H](CO)N(C)c3ccc(-c4ccccc4)cc3[C@@H]21,.,.,42.5*,.,17.4*,17.6,i,9.9
COc1ccc(NC(=O)c2ccc(S(=O)(=O)N(C)C)cc2)cc1OC,2.6,-2.8,43.3*,0.4,.,-7.6,-4.9,-4.9
